Among the data in PubChem BioAssay AID1224904 (Broad Institute, 2016) are activity change, negative = inhibition and Gaussia minus Italica difference values, retold here.

About 290 (0.78%) of roughly 37,000 compounds were called active. About 10% were inconclusive and are not listed.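 The calls were made as follows: active = mean inhibition of at least 10% in the main channel, exceeding the control channel by a set limit; inconclusive = inhibition of 10% or more but channel gap under a set limit; inactive = mean inhibition below 10%.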 The entries come from a sample that favours actives as a whole.

The experiment can be described thus: DUX4 transcriptional activity inhibition in cells – 293T cells, Gaussia and Italica luciferase, primary screen (AID 1224904).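 As to activity change, negative = inhibition: 0% = median of neutral control wells and -100% = median of positive control wells.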 The conditions noted are these: 293T-iDUX4 ZSCAN4-Gaussia luciferase reporter, 24 h, stronger effect = lower value, concentration not given here; for Gaussia minus Italica difference: measured here: selective DUX4 reporter inhibition. (In a reporter assay the amount or activity of a reporter protein is the signal.)

[1] abbreviates: measured here: Italica tet-on control reporter.

On to `COc1ccccc1C#Cc1ccc([C@@H]2[C@@H](CO)N3CCCCN(S(C)(=O)=O)C[C@@H]23)cc1`, for which the activity change, negative = inhibition is -1.08% (inactive) and the Gaussia minus Italica difference was -6.73%. Further, the activity change, negative = inhibition under setting [1] was 5.65%.

Regarding `C[C@@H]1CN([C@@H](C)CO)C(=O)c2c(c3ccccc3n2C)-c2ccccc2CO[C@H]1CN(C)S(=O)(=O)c1cccs1`, the activity change, negative = inhibition was -5.46% (inactive) and the Gaussia minus Italica difference was -4.37%. Moreover, the activity change, negative = inhibition under setting [1] is -1.09%.

In the case of `O=C(CN1CCOCC1)N1C[C@@H]2N[C@H](C1)C2c1ccc(-c2ccncc2)cc1` (stereo partly drawn), the activity change, negative = inhibition is 15.1% (inactive) and the Gaussia minus Italica difference is -4.83%. Moreover, the activity change, negative = inhibition under setting [1] was 19.9%.

Regarding `CN(C)CC#Cc1ccc([C@@H]2[C@H](CO)N3CCCCN(C(=O)Nc4ccc(F)cc4)C[C@@H]23)cc1`, the activity change, negative = inhibition was 15.2% (inactive) and the Gaussia minus Italica difference is 10.1%. Moreover, the activity change, negative = inhibition under setting [1] was 5.12%.

On to `CN1CCN(C(=O)C[C@@H]2CC[C@@H]3[C@H](COC[C@@H](O)CN3Cc3cccc(F)c3)O2)CC1`, for which the activity change, negative = inhibition was 4.3% (inactive) and the Gaussia minus Italica difference is 5.51%. In addition, the activity change, negative = inhibition under setting [1] was -1.22%.

As to `Cc1noc(C)c1S(=O)(=O)N(C)C[C@@H]1OCc2ccccc2-c2ccccc2C(=O)N([C@@H](C)CO)C[C@H]1C`, the activity change, negative = inhibition was 1.81% (inactive) and the Gaussia minus Italica difference was -10.7%. For the same compound, under setting [1], the activity change, negative = inhibition stood at 12.5%.

Regarding `COc1ccccc1S(=O)(=O)N1CC[C@H]2[C@@H](CO)N(C)c3ccc(C#Cc4ccccc4)cc3[C@H]21`, the activity change, negative = inhibition is 8.89% (inactive) and the Gaussia minus Italica difference was -4.03%. Further, under setting [1], the activity change, negative = inhibition is 12.9%.

Take `CCCNC(=O)Nc1ccc2c(c1)C(=O)N(C)C[C@H](OC)[C@H](C)CN[C@@H](C)CO2`: the activity change, negative = inhibition is 5.48% (inactive) and the Gaussia minus Italica difference was 1.03%. The activity change, negative = inhibition under setting [1] is 4.45%.

In the case of `CCC(=O)N(C)C[C@H]1[C@H](c2ccc(-c3ccccc3F)cc2)[C@@H](CO)N1C(C)=O`, the activity change, negative = inhibition was 3.08% (inactive) and the Gaussia minus Italica difference is -4.34%. The activity change, negative = inhibition under setting [1] was 7.42%.

For `CCCNC(=O)N1C[C@@H](C)[C@@H](OC)CN(C)C(=O)c2ccc(NC(=O)C3CCC3)cc2OC[C@@H]1C`, the activity change, negative = inhibition is -2.74% (inactive) and the Gaussia minus Italica difference came out at -0.535%. For the same compound, under setting [1], the activity change, negative = inhibition was -2.2%.

In the case of `COCC#Cc1cnc2c(c1)C(=O)N([C@H](C)CO)C[C@H](C)[C@H](CN(C)Cc1ccc(-c3ccccc3)cc1)O2`, the activity change, negative = inhibition was -1.2% (inactive) and the Gaussia minus Italica difference amounted to 0.393%. In addition, under setting [1], the activity change, negative = inhibition was -1.59%.

As for `CN(C)C(=O)[C@@H]1[C@@H](CO)[C@@H]2Cn3c(cccc3=O)[C@H]1N2CC1CCCCC1`, the activity change, negative = inhibition was -1.56% (inactive) and the Gaussia minus Italica difference amounted to 3%. Under setting [1], the activity change, negative = inhibition came out at -4.57%.

For the compound `O=C(CC1CC1)Nc1ccc2c(c1)[C@@H]1C[C@@H](CC(=O)NC3CCCCC3)O[C@H](CO)[C@@H]1O2`, the activity change, negative = inhibition is 5.02% (inactive) and the Gaussia minus Italica difference was -0.425%. In addition, the activity change, negative = inhibition under setting [1] is 5.44%.

As for `CN1C(=O)c2cc(NC(=O)c3ccc(F)c(F)c3)ccc2OC[C@H]2O[C@@H](CC(=O)N3CCCCC3)CC[C@H]21`, the activity change, negative = inhibition was -2.75% (inactive) and the Gaussia minus Italica difference is -0.906%. In addition, the activity change, negative = inhibition under setting [1] was -1.85%.

For `COCC(=O)N1[C@H](CNC(=O)c2ccccn2)[C@H](c2ccccc2)[C@@H]1CO`, the activity change, negative = inhibition is -0.865% (inactive) and the Gaussia minus Italica difference is -2.54%. For the same compound, the activity change, negative = inhibition under setting [1] was 1.68%.

In the case of `CCNC(=O)C[C@@H]1CC[C@@H]2[C@H](COC[C@H](O)CN2S(=O)(=O)c2ccc(Oc3ccccc3)cc2)O1`, the activity change, negative = inhibition was 1.12% (inactive) and the Gaussia minus Italica difference turned out to be -1.02%. Besides, the activity change, negative = inhibition under setting [1] was 2.14%.

Regarding `COCC(=O)Nc1ccc2c(c1)OC[C@@H](C)N(C(=O)CC1CC1)C[C@@H](C)[C@@H](OC)CN(C)C2=O`, the activity change, negative = inhibition was -1.74% (inactive) and the Gaussia minus Italica difference is -1.65%. For the same compound, the activity change, negative = inhibition under setting [1] was -0.0881%.

Turning to `COc1ccc2c3c(n(C)c2c1)[C@@H](CO)N(C(=O)C1CC1)CC31CN(C(=O)C2CCOCC2)C1`, the activity change, negative = inhibition was 9.17% (inactive) and the Gaussia minus Italica difference was 7.12%. Also, the activity change, negative = inhibition under setting [1] was 2.05%.

With `CN1C(=O)c2cc(NC(=O)c3cnccn3)ccc2OC[C@@H]2O[C@H](CC(=O)NC3CCC3)CC[C@@H]21`, the activity change, negative = inhibition was 3.24% (inactive) and the Gaussia minus Italica difference is 3.07%. Further, the activity change, negative = inhibition under setting [1] was 0.171%.

Regarding `O=C(Nc1ccccc1)N1C[C@H]2[C@@H](c3ccccc31)[C@H](CO)N2Cc1ccc(F)cc1`, the activity change, negative = inhibition is -5.39% (inactive) and the Gaussia minus Italica difference is -5.35%. Further, the activity change, negative = inhibition under setting [1] came out at -0.0374%.

On to `CN1c2ccc(-c3ccccc3F)cc2[C@@H]2[C@@H](CCN2C(=O)CN2CCOCC2)[C@H]1CO`, for which the activity change, negative = inhibition was 0.948% (inactive) and the Gaussia minus Italica difference worked out at -8.96%. Also, the activity change, negative = inhibition under setting [1] was 9.9%.

Consider `O=C(C[C@@H]1CC[C@H]2[C@@H](COC[C@H](O)CN2C(=O)Nc2ccccc2)O1)NCCc1ccncc1`, for which the activity change, negative = inhibition is -0.33% (inactive) and the Gaussia minus Italica difference is -7.36%. In addition, under setting [1], the activity change, negative = inhibition turned out to be 7.03%.

Regarding `COc1ccc2c3c(n(C)c2c1)[C@H](CO)N(Cc1ccc(F)cc1)CC31CCN(C)CC1`, the activity change, negative = inhibition was -2.1% (inactive) and the Gaussia minus Italica difference amounted to -2.85%. Besides, the activity change, negative = inhibition under setting [1] was 0.744%.

For `CCCNC(=O)N1CCC2(CC1)CN(C(=O)c1cccnc1)[C@@H](CO)c1[nH]c3cc(OC)ccc3c12`, the activity change, negative = inhibition was 8.76% (inactive) and the Gaussia minus Italica difference came to 12.5%. Also, the activity change, negative = inhibition under setting [1] was -3.75%.

As for `CCCNC(=O)N(C)C[C@H]1Oc2ncc(-c3ccc(C(=O)N(C)C)cc3)cc2C(=O)N([C@@H](C)CO)C[C@@H]1C`, the activity change, negative = inhibition is -0.44% (inactive) and the Gaussia minus Italica difference stood at -6.14%. Besides, the activity change, negative = inhibition under setting [1] was 5.7%.

In the case of `CCCNC(=O)N1C[C@@H](O)COC[C@H]2O[C@@H](CC(=O)NCCCN3CCOCC3)CC[C@@H]21`, the activity change, negative = inhibition was -2.3% (inactive) and the Gaussia minus Italica difference amounted to -7.76%. Besides, the activity change, negative = inhibition under setting [1] is 5.46%.

With `CS(=O)(=O)N1CCCCN2[C@H](CO)[C@H](c3ccc(-c4cccc(C#N)c4)cc3)[C@H]2C1`, the activity change, negative = inhibition was 1.86% (inactive) and the Gaussia minus Italica difference is 3.44%. In addition, the activity change, negative = inhibition under setting [1] was determined as -1.58%.
